Test results reported in PubChem BioAssay (EPA / NIEHS).
Records with an inconclusive call do not appear. Active and inactive are the calls of the source. Rule for the calls, unless noted: active = hit-call score of the fitted dose curve at least 0.9, where 1 is the maximum; inactive = score below 0.9.

How the values were obtained:
[1] = target: Paired box protein Pax-6 (Homo sapiens) (UniProt P26367); experiment: ATG_Pax6_CIS: Attagene CIS-FACTORIAL HepG2 Assay for human Paired Box 6 (PAX6) (AID 2282956); settings: HepG2 CIS-FACTORIAL PAX6 reporter transcription, RNA readout; actives raise or lower the signal
Chain of Paired box protein Pax-6 (Homo sapiens) (P26367 whole entry, looked up): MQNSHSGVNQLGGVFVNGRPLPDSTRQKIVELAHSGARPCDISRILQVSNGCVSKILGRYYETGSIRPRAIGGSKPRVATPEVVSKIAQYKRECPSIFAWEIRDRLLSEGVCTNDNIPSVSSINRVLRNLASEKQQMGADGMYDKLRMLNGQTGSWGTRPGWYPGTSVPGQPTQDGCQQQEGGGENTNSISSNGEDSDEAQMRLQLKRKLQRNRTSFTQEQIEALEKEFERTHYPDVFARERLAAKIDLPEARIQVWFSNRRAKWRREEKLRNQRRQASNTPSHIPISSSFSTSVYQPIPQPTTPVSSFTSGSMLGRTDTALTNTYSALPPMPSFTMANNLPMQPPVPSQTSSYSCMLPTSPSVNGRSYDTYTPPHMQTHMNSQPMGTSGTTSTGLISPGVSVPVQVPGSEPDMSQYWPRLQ
Procedure, shortened: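 HepG2 cells transiently transfected with cis-promoter-driven multiplexed reporter units sensing endogenous transcription factor activity; 24 h chemical exposure. Reporter mRNA quantified by RT-PCR, 6-FAM labelling, HpaI digestion and capillary electrophoresis; bidirectional fit versus DMSO baseline.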

[2] = ATG_PXRE_CIS: Attagene CIS-FACTORIAL HepG2 Assay for human Pregnane X Receptor Element (PXRE) (AID 2282957); settings: HepG2 Attagene CIS-FACTORIAL PXRE reporter, mRNA; actives raise or lower the signal
Procedure, shortened: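 Cells: HepG2, transiently transfected reporter units under cis promoter control. Exposure: 24 h. Detection: reporter mRNA via RT-PCR/CE fluorescence; bidirectional fitting, DMSO-referenced.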

[3] = ATG_PPRE_CIS: Attagene CIS-FACTORIAL HepG2 Assay for human Peroxisome Proliferator-activated Response Element (PPRE) (AID 2282958); settings: HepG2 PPRE cis-element reporter, Attagene transcription factor profiling; actives raise or lower the signal
Procedure, shortened: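 In this cell-based multiplex, a PPRE cis element drives a reporter sequence in transiently transfected HepG2 cells. Following 24 h treatment, labeled cDNA amplicons are sized and quantified by capillary electrophoresis, with DMSO defining baseline.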

[4] = ATG_RORE_CIS: Attagene CIS-FACTORIAL HepG2 Assay for human RAR-related Orphan Receptor Element (RORE) (AID 2282959); settings: HepG2 Attagene cis-factorial RORE reporter, mRNA; actives raise or lower the signal
Procedure, shortened: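 Endogenous factor activity at a cis response element is read as reporter transcript levels in HepG2 cells, 24 h post-dose. Transcripts are quantified by RT-PCR with capillary electrophoresis, and data fitted in both directions against DMSO.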

[5] = ATG_Sox_CIS: Attagene CIS-FACTORIAL HepG2 Assay for human SRY-box transcription factor (SOX) (AID 2282960); settings: HepG2 Attagene cis-factorial SOX reporter, mRNA; actives raise or lower the signal
Procedure, shortened: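 Measures mRNA induction of a SOX1-associated reporter in HepG2 after 24 h dosing. Fluorescently labelled RT-PCR fragments are separated by capillary electrophoresis, and gain or loss relative to DMSO control is fitted.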

[6] = target: Transcription factor Sp1 (Homo sapiens) (UniProt P08047); experiment: ATG_Sp1_CIS: Attagene CIS-FACTORIAL HepG2 Assay for human Specificity Protein 1 (Sp1) (AID 2282961); settings: HepG2 Sp1 cis-reporter transcription, actives raise or lower the signal
Chain of Transcription factor Sp1 (Homo sapiens) (P08047 whole entry, looked up): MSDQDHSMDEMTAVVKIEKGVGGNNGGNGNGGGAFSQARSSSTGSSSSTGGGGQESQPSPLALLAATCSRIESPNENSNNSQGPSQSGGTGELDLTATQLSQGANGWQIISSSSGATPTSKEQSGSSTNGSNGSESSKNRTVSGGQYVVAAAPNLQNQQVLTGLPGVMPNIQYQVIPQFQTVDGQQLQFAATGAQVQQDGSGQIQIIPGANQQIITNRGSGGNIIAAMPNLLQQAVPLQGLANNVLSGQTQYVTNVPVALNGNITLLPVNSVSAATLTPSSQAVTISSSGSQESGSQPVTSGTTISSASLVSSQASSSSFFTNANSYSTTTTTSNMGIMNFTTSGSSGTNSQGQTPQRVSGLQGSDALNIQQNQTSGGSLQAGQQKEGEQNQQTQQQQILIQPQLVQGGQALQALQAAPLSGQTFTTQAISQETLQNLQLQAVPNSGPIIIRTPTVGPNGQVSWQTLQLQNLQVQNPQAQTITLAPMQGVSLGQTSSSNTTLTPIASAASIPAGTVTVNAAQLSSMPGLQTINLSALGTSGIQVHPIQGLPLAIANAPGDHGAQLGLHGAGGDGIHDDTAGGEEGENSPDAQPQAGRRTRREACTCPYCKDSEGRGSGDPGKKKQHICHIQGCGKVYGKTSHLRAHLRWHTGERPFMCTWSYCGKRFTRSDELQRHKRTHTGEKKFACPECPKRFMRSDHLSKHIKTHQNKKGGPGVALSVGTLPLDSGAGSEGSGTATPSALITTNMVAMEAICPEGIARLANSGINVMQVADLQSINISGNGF
Procedure, shortened: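 Cells: HepG2, transiently transfected with cis-regulated multiplexed reporters. Exposure: 24 h. Detection: reporter transcripts amplified, fluorescently labeled, restriction-digested and sized by capillary electrophoresis. Analysis: bidirectional fit relative to DMSO.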

[7] = ATG_SREBP_CIS: Attagene CIS-FACTORIAL HepG2 Assay for human Sterol Regulatory Element Binding (SREBP) (AID 2282962); settings: HepG2 Attagene cis-factorial SREBP reporter, mRNA; actives raise or lower the signal
Procedure, shortened: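 HepG2 cells transiently transfected with multiplexed cis-promoter reporter units sensing endogenous transcription factors; reporter mRNA measured 24 h after dosing by RT-PCR, 6-FAM labeling, HpaI digestion and capillary electrophoresis. Bidirectional fit versus DMSO.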

[8] = target: Signal transducer and activator of transcription 3 (Homo sapiens) (UniProt P40763); experiment: ATG_STAT3_CIS: Attagene CIS-FACTORIAL HepG2 Assay for human Signal Transducer and Activator of Transcription 3 (STAT3) (AID 2282963); settings: HepG2, Attagene cis-factorial STAT3 reporter transcription; actives raise or lower the signal
Chain of Signal transducer and activator of transcription 3 (Homo sapiens) (P40763 whole entry, looked up): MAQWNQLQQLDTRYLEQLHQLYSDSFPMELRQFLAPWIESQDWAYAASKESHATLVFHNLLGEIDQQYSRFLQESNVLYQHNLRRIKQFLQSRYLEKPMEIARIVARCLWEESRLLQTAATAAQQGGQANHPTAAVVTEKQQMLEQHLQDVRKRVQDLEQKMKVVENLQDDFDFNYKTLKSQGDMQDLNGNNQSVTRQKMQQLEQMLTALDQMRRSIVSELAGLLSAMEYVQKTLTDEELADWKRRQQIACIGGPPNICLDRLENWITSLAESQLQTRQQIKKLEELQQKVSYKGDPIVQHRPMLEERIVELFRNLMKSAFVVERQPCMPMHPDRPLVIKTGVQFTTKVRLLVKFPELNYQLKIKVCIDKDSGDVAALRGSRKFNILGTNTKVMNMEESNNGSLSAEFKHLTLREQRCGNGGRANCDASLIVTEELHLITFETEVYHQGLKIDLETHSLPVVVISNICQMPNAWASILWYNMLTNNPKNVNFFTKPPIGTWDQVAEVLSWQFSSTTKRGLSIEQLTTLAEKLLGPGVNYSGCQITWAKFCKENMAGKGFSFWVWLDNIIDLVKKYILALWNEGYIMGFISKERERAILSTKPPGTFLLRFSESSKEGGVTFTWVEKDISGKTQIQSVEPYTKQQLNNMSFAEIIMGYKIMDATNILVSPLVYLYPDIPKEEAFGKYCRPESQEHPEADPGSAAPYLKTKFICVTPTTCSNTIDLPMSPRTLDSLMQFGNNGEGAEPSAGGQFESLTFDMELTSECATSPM
Procedure, shortened: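 HepG2 cells transiently transfected with multiple cis-element-driven reporter units report endogenous transcription factor activity. After 24 h compound exposure, reporter mRNA is measured by RT-PCR, 6-FAM labelling, HpaI digestion and capillary electrophoresis. Fitted bidirectionally versus DMSO.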

[9] = ATG_TA_CIS: Attagene CIS-FACTORIAL HepG2 Assay for human TA Basal Promoter (AID 2282964); settings: HepG2 Attagene CIS-factorial TA basal promoter reporter; actives raise or lower the signal
Procedure, shortened: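 Cis-factorial format in HepG2: reporters report endogenous factors, not chimeric Gal4 fusions. After 24 h treatment, reporter transcripts were measured by RT-PCR-capillary electrophoresis fluorescence, analysed bidirectionally versus DMSO.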

[10] = ATG_TCF_b_cat_CIS: Attagene CIS-FACTORIAL HepG2 Assay for human T-Cell-Factor with beta-catenin (TCF/b-cat) (AID 2282965); settings: HepG2 TCF/beta-catenin cis-reporter transcription, actives raise or lower the signal
Procedure, shortened: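 HepG2 cells transiently transfected with cis-promoter-driven multiplexed reporter units; reporter mRNA measured 24 h after dosing by RT-PCR, FAM labelling, HpaI digestion and capillary electrophoresis. Bidirectional fitting relative to DMSO baseline.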

[11] = ATG_TAL_CIS: Attagene CIS-FACTORIAL HepG2 Assay for human TAL Basal Promoter (AID 2282966); settings: HepG2 Attagene cis-factorial TAL promoter reporter; actives raise or lower the signal;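 note: background control endpoint measuring basal TAL promoter reporter mRNA not a specific factor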
Procedure, shortened: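 RT-PCR plus capillary electrophoresis quantifies reporter mRNA induction in transiently transfected HepG2 cells after 24 h chemical treatment. DMSO serves as negative control and baseline for bidirectional fitting.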

[12] = ATG_VDRE_CIS: Attagene CIS-FACTORIAL HepG2 Assay for human Vitamin D Receptor Element (VDRE) (AID 2282968); settings: HepG2 VDRE cis-reporter transcription, actives raise or lower the signal
Procedure, shortened: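 Transiently transfected HepG2 cells carrying cis-regulated reporter transcription units were exposed for 24 h. Reporter mRNA was measured by RT-PCR with fluorescent labelling and capillary electrophoresis, and fitted in both directions against DMSO.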

[13] = target: Estrogen receptor (Homo sapiens) (UniProt P03372); experiment: ATG_ERa_TRANS: Attagene TRANS-FACTORIAL HepG2 Assay for human Estrogen Receptor alpha (ERa) (AID 2282970; active = hit-call score of the fitted dose curve at least 0.9, where 1 is the maximum); settings: HepG2 Attagene TRANS ERa GAL4 reporter, mRNA
Chain of Estrogen receptor (Homo sapiens) (P03372 whole entry, looked up, the tested form may be a part): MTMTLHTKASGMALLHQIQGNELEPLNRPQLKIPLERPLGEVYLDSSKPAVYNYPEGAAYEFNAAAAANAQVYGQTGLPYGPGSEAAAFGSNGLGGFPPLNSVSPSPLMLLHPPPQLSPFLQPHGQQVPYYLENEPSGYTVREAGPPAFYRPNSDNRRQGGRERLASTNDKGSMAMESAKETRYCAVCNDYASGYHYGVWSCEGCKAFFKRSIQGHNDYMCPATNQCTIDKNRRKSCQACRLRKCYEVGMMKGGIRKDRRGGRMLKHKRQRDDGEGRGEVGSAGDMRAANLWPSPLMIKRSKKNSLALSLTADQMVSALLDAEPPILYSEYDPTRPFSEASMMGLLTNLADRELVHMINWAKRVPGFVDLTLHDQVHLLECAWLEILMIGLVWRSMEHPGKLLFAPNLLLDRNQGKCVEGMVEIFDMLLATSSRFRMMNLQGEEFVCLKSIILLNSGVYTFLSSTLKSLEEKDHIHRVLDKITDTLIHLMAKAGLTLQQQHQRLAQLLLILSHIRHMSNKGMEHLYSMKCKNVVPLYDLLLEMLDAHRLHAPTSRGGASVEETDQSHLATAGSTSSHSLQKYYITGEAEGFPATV
Procedure, shortened: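 Cells: HepG2, transiently transfected. Construct: GAL4-UAS reporter units regulated by exogenous NR-Gal4 chimeras. Time: 24 h. Detection: reporter mRNA by RT-PCR, capillary electrophoresis, fluorescence. Baseline: DMSO, upward fitting.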

[14] = target: X-box-binding protein 1 (Homo sapiens) (UniProt P17861); experiment: ATG_Xbp1_CIS: Attagene CIS-FACTORIAL HepG2 Assay for human X-box Binding Protein 1 (XBP1) (AID 2282972); settings: HepG2 XBP1 cis-element reporter, Attagene multiplex; actives raise or lower the signal
Chain of X-box-binding protein 1 (Homo sapiens) (P17861 whole entry, looked up): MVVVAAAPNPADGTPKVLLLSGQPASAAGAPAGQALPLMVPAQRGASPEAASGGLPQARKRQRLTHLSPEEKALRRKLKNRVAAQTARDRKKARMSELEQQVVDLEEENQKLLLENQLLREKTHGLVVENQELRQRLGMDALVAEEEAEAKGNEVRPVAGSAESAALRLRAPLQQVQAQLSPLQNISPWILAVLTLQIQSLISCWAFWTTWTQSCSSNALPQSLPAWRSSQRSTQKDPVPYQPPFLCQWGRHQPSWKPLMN
Procedure, shortened: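 HepG2 cells transiently transfected with multiple cis-element reporter units report endogenous TF activity; 24 h exposure, then reporter mRNA measured by RT-PCR, 6-FAM labelling, HpaI digestion and capillary electrophoresis. Bidirectional fitting versus DMSO.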

[15] = ATG_GAL4_TRANS: Attagene TRANS-FACTORIAL HepG2 Assay for GAL4 (Internal Marker) (AID 2282976; active = hit-call score of the fitted dose curve at least 0.9, where 1 is the maximum); settings: HepG2 Attagene TRANS GAL4 internal marker reporter
Procedure, shortened: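 In transfected human HepG2 liver cells dosed 24 h, GAL4 reporter mRNA serves as a baseline marker. Detection by RT-PCR with fluorescent capillary electrophoresis, activity fitted upward relative to DMSO.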

[16] = ATG_TGFb_CIS: Attagene CIS-FACTORIAL HepG2 Assay for human Transforming Growth Factor (TGF) (AID 2282967); settings: HepG2 Attagene CIS TGFb reporter, mRNA transcription; actives raise or lower the signal
Procedure, shortened: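 Multiplexed cis-reporter HepG2 system, 24 h treatment; mRNA induction read by fluorescence after RT-PCR and CE; DMSO negative control, bidirectional curve fitting.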

[17] = ATG_M_19_TRANS: Attagene TRANS-FACTORIAL HepG2 Assay for M19 Transcription Factor (Internal Marker) (AID 2282974; active = hit-call score of the fitted dose curve at least 0.9, where 1 is the maximum); settings: HepG2 Attagene TRANS-FACTORIAL M19 internal marker reporter
Procedure, shortened: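 Reporter mRNA induction was measured in transfected HepG2 cells 24 h after dosing. Endpoint fitted upward relative to DMSO and serves as a background control within the multiplexed TRANS panel.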

[18] = target: Nuclear receptor subfamily 1 group I member 3 (Homo sapiens) (UniProt Q14994); experiment: ATG_CAR_TRANS: Attagene TRANS-FACTORIAL HepG2 Assay for human Constitutive Androstane Receptor (CAR) (AID 2282969; active = hit-call score of the fitted dose curve at least 0.9, where 1 is the maximum;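 note: activators raise reporter mRNA above DMSO so AC50 marks induction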); settings: HepG2 Attagene TRANS-FACTORIAL CAR reporter
Chain of Nuclear receptor subfamily 1 group I member 3 (Homo sapiens) (Q14994 whole entry, looked up, the tested form may be a part): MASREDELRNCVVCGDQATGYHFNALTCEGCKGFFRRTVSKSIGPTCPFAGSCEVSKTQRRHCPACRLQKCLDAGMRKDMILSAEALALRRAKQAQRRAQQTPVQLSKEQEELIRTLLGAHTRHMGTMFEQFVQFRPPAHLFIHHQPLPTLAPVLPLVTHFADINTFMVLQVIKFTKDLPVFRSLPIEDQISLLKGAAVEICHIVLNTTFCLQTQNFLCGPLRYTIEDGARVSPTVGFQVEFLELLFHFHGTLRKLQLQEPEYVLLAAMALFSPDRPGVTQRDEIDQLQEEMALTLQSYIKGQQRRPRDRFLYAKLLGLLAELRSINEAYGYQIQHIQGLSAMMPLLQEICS
Procedure, shortened: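 HepG2 cells transiently transfected with GAL4-UAS reporter units; TRANS format reads activity of exogenous chimeric NR-Gal4 protein. After 24 h dosing, reporter mRNA quantified by RT-PCR, 6-FAM labelling and capillary electrophoresis; gain of signal fitted against DMSO.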

[19] = target: Steroid hormone receptor ERR1 (Homo sapiens) (UniProt P11474); experiment: ATG_ERRa_TRANS: Attagene TRANS-FACTORIAL HepG2 Assay for human Estrogen-Related Receptor alpha (ERRa) (AID 2282971; active = hit-call score of the fitted dose curve at least 0.9, where 1 is the maximum); settings: HepG2 Attagene TRANS reporter, ERRa transactivation
Chain of Steroid hormone receptor ERR1 (Homo sapiens) (P11474 whole entry, looked up, the tested form may be a part): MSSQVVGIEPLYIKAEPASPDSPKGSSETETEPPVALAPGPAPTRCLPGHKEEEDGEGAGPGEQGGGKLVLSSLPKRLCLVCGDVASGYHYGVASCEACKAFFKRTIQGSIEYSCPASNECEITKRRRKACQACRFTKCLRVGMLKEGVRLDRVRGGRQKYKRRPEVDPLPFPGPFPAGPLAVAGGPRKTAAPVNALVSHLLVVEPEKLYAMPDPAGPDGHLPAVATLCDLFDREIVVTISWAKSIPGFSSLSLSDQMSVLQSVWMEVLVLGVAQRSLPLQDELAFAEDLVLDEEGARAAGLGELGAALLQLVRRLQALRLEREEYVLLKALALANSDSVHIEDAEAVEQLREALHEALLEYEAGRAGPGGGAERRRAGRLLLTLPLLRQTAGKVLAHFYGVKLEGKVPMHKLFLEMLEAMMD
Procedure, shortened: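 Reporter transcripts from ERRa-Gal4 chimera activity measured in transiently transfected human HepG2 cells 24 hours after dosing, using RT-PCR with 6-FAM primer extension, HpaI digestion and capillary electrophoresis; DMSO is baseline.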

[20] = target: Estrogen-related receptor gamma (Homo sapiens) (UniProt P62508); experiment: ATG_ERRg_TRANS: Attagene TRANS-FACTORIAL HepG2 Assay for human Estrogen-Related Receptor gamma (ERRg) (AID 2282977; active = hit-call score of the fitted dose curve at least 0.9, where 1 is the maximum;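 note: hits increase reporter signal over DMSO so potencies reflect activators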); settings: HepG2 Attagene TRANS reporter, ERRg transactivation
Chain of Estrogen-related receptor gamma (Homo sapiens) (P62508 whole entry, looked up, the tested form may be a part): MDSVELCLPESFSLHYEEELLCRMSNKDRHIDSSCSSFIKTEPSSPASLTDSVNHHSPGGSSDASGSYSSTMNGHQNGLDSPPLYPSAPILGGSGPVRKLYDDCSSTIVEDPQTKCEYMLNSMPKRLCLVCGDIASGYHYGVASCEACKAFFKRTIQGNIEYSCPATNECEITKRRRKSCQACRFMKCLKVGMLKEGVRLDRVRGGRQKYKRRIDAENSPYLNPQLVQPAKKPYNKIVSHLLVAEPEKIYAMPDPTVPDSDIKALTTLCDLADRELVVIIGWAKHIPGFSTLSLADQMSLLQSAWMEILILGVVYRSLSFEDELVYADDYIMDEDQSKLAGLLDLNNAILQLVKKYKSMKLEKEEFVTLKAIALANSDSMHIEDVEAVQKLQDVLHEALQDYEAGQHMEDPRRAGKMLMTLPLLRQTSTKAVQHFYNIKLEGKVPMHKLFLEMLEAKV
Procedure, shortened: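 HepG2 cells transiently transfected with multiplexed GAL4-UAS reporter units driven by chimeric NR-Gal4 proteins; 24 h exposure. Reporter mRNA quantified by RT-PCR, fluorescent labelling, HpaI digestion and capillary electrophoresis; gain of signal vs DMSO.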

Measured: AC50

COc1cc2ncnc(Nc3cccc(Cl)c3)c2cc1OC
active: [1] 25 µM | [9] 9.84 µM | [10] 6.77 µM | [11] 13.4 µM | [12] 12.7 µM | [14] 8.13 µM
not listed: [16] | [17] | [18] | [19] | [20]
inactive: all other assays above

CCC(C)CCCC(C)(C)O (stereo unspecified)
not listed: [12] | [13] | [15] | [18] | [19] | [20]
inactive: all other assays above

C=CC[N+](C)(C)CC=C
not listed: [9] | [13] | [16] | [17] | [18] | [19] | [20]
inactive: all other assays above

CCC/C=C/C=O
active: [2] 11.2 µM
not listed: [7] | [12] | [13] | [15] | [18] | [19] | [20]
inactive: all other assays above

NC(=O)c1ccccc1Cl
active: [1] 65 µM | [2] 40.7 µM | [5] 68.9 µM | [6] 41.1 µM | [10] 65.8 µM | [12] 63.3 µM | [14] 62.6 µM
not listed: [8] | [9] | [15]
inactive: all other assays above

CSc1nnc(C(C)(C)C)c(=O)[nH]1
not listed: [8] | [12] | [13] | [18] | [19] | [20]
inactive: all other assays above
